The list is not random: actives were taken first. Their share in the collection is about 3.9%.
Peg3 promoter = reduces Peg3 promoter-driven luciferase expression in HeLa | inhibition, % at 20 µM | HeLa PEG-Prom luciferase reporter, luminescence, overnight | 360,000 compounds, 1.7% hits;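 active = inhibition of at least 50% at 20 µM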
KKLEB cytotox = CF airway cell cytotoxicity counter-screen | KKLEB CF airway cells viability, ATPlite luminescence, overnight; stronger effect = lower value; cells stimulated with P. aeruginosa culture filtrate | activity change (cytotoxicity), % at 5 µM | 360,000 compounds, 0.36% hits | AID 602141;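 active = corrected activity change at or below -50% at 5 µM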
TROY NFkB inh = blocks TROY-dependent signaling in reporter cells; Q293 LMP1-TROYcd NF-kB luciferase reporter, 4 h; inhibition, % at 10 µM; 360,000 compounds, 0.98% hits;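 active = compounds whose plate-normalised and pattern-corrected inhibition of the luciferase reporter signal at the single screening dose is 50% or more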
TWEAK Fn14 block = TWEAK-Fn14 signaling inhibition; TWEAK-stimulated Fn14 reporter cells, luciferase luminescence, 8 h; inhibition, % at 10 µM; 360,000 compounds, 2% hits; in the data active = inhibition above about 50%
HIF-2a inh = inhibitors of HIF-2a. 786-0 RCC cells HIF-2a reporter, luciferase luminescence, overnight. inhibition, % at 18.8 µM. 360,000 compounds, 0.72% hits. AID 624352;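 active = inhibition of the luminescence signal of 40% or more relative to plate controls, in a single-dose primary screen at 18.75 µM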
CF NFkB inh = inhibitors of cystic fibrosis induced NF-kB. KKLEB NF-kB-GFP reporter, PAF-induced, GFP fluorescence overnight. inhibition, % at 5 µM. 360,000 compounds, 0.86% hits;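 active = at least 50% inhibition at 5 µM, scaled per plate between neutral and stimulator controls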;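 also: PAF is a Pseudomonas aeruginosa culture filtrate used as stimulus; plate controls were PAF-stimulated DMSO wells for no effect and unstimulated DMSO wells for full effect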
* = called active by the depositor; . = no result shown.

SMILES	Peg3 promoter	KKLEB cytotox	TROY NFkB inh	TWEAK Fn14 block	HIF-2a inh	CF NFkB inh
Cc1ccccc1NC(=S)NN1CCN(C)CC1	-2.0	20.7	.	73.9*	16.9	-7.6
O=C(c1ccco1)N1CCN(S(=O)(=O)c2c(Cl)cccc2Cl)CC1	8.1	-3.6	-11.3	92.1*	8.0	7.1
O=C(O)c1cccc2c1C(=O)c1ccccc1-2	2.8	-2.4	0.0	1.5	19.0	5.3
O=C(Cc1ccccn1)c1ccccc1	-37.8	5.3	3.3	7.0	-38.9	0.2
CCOC(=O)Cc1csc(N/N=C/c2cccc([N+](=O)[O-])c2)n1	-39.3	5.7	-13.2	-10.8	-31.9	-6.6
CCCCCCN1C[C@H](n2cc(-c3ccc(F)cc3)nn2)[C@@H](O)C[C@@H]1c1ccccc1	2.4	-4.5	-1.1	-0.9	-14.3	4.3
O=C(COC(=O)Cc1n[nH]c(=O)c2ccccc12)Nc1ccc(Cl)cc1F	11.0	2.5	2.9	-4.9	15.5	-0.8
CCOC(=O)CC1CCCCN1Cc1nc(-c2ccc(F)c(OC)c2)oc1C (configuration not stated)	9.0	12.1	6.9	-12.8	16.9	-24.9
CC1CCc2cc(F)ccc2N1C(=O)CSc1nnc2c(n1)[nH]c1ccccc12 (configuration not stated)	64.6*	10.2	11.2	37.7	16.9	-12.8
CC(=O)c1cccc(NC(=O)Cn2c(=O)oc3cc(S(=O)(=O)N4CCCC4)ccc32)c1	2.3	8.0	17.3	-7.2	13.2	1.6
COC(=O)c1ccc(-c2nc3cc(Cl)c(N)cc3s2)cc1	43.0	-52.8*	71.1*	86.6*	-92.2	-20.3
Cc1ccccc1OCCCn1c(CO)nc2ccccc21	-72.7	-0.5	-10.7	10.1	-127.6	-8.7
Cc1ccc(-c2nc3ccccc3nc2-c2ccccc2)cc1	2.5	3.5	-1.0	95.8*	1.9	-5.5
C=CCC[C@@H](Cc1ccc(F)cc1)C(=O)OC[C@H](Cc1c[nH]c2ccccc12)NC(=O)[C@H](CC=C)CC(=O)N(CCO)Cc1ccccc1	64.4*	2.3	17.2	59.7*	-21.0	2.1
CCN=C1SC(C(=O)Nc2cc(Cl)cc(Cl)c2)CC(=O)N1CC (configuration not stated)	14.3	-6.6	-2.6	4.7	7.0	15.4
Fc1ccc(F)c(C2=NNC(=Nc3ccccc3F)SC2)c1	-354.6	3.2	-35.6	14.9	-292.7	-17.1
O=C(CCS(=O)(=O)Cc1cccc(Cl)c1)NCCc1ccccc1	6.0	-28.3	-5.0	0.0	4.9	0.4
C(=C\c1ccccc1)/CN1CCN(C(c2cccs2)c2nnnn2C2CCCC2)CC1 (configuration not stated)	26.8	11.6	-7.9	12.6	-13.9	-24.4
COc1ccc2oc(=O)c(-c3csc(Nc4ccc(O)cc4)n3)cc2c1	-42.3	-5.5	19.4	68.1*	-320.6	-22.1
COc1ccc(C=C2CCC3C(=O)CCCC3(C)C2=O)cc1 (configuration not stated)	-329.7	-21.7	-57.8	-30.8	-230.2	38.0
COCCSc1nc(N)c(NC(=O)c2ccc(OC)cc2)c(=O)[nH]1	0.6	3.7	1.5	1.6	23.3	-3.8
COc1ccc(-n2c(-c3cc(-c4ccccc4)sc3N)n[nH]c2=S)cc1	86.7*	19.6	-17.6	-25.0	-5.9	-37.6
Cc1ccc(C)c(C(=O)CN2C(=O)NC3(CCCCCCC3)C2=O)c1	-5.2	2.1	-12.5	-24.7	-22.8	10.2
CNc1nc(NCc2cccc(OC)c2)c2sccc2n1	2.8	-15.5	4.0	-20.8	7.4	22.2
COc1cc(OC)c2c(-c3cccc(-c4ccc(O)cc4)c3)cc(=O)oc2c1	-1.6	-1.8	24.8	38.1	4.7	13.4
SMILES	Peg3 promoter	KKLEB cytotox	TROY NFkB inh	TWEAK Fn14 block	HIF-2a inh	CF NFkB inh
COc1ccc(/C=N\NC(=O)c2ccc(Cn3cc(Br)c([N+](=O)[O-])n3)o2)c(OC)c1C	2.6	-24.4	5.3	63.0*	16.0	-10.4
CCCCCCSc1ccc(-c2nc3cnccn3c2NC2CCCCC2)cc1	.	.	-13.1	10.1	-1.1	.
CC(C)Oc1ccccc1/C=N/Nc1ccccc1[N+](=O)[O-]	-45.2	16.5	82.3*	7.4	-45.0	-11.3
CCOC(=O)C1(C)CCN1C(=O)c1cc(F)ccc1C (configuration not stated)	8.2	1.5	9.5	-0.8	3.0	-34.6
Cn1c2ccccc2c(=O)c2ccc(C#Cc3ccc(N)cc3)cc21	-81.6	-18.7	50.2*	15.7	-84.2	7.5
C=CCn1c(SCc2ccc(C(=O)O)cc2)nc2sc(C)c(C)c2c1=O	-5.2	-0.5	38.7	-1.8	-10.0	-20.3
C=CCNc1nc(NCc2ccc(N(C)C)cc2)c2sc(-c3ccccc3)cc2n1	69.7*	2.0	-47.5	-67.5	-276.7	-27.8
COc1ccc(C(=O)/C=C/c2ccc(OC)c(CN3CCOCC3)c2)cc1	28.0	-11.6	-16.6	13.6	10.0	16.6
COc1ccc(C(=O)NCCn2cc(SCC(=O)NCc3ccco3)c3ccccc32)cc1	-92.9	6.6	63.7*	45.5	-23.6	-4.8
CC(=NCc1ccco1)c1c(C)[nH]n(-c2nc3ccccc3s2)c1=O	-38.2	-2.0	83.9*	90.5*	-33.2	7.7
CC(C)(C)OC(=O)NCCCCCc1cn([C@@H](CO)C(=O)NCCCCCCCCCCC(=O)N2CCN(C(=O)OC(C)(C)C)CC2)nn1	92.7*	4.9	73.3*	103.3*	-64.5	8.3
C=CCC[C@H](Cc1ccc(F)cc1)C(=O)OC[C@@H](Cc1c[nH]c2ccccc12)NC(=O)[C@@H](CC=C)CC(=O)N(CCO)Cc1ccccc1	44.4	-4.4	12.5	49.5	21.3	38.1
Cc1ccc(N(C(=O)Cn2nnc(-c3ccc(C)o3)n2)C(C(=O)NC2CCCC2)c2ccncc2)cc1 (configuration not stated)	23.4	1.8	5.5	55.9*	1.5	-5.8
CC(NC(=O)C1CCN(CCOc2ccc(Cl)cc2)CC1)c1cccc2ccccc12 (configuration not stated)	69.3*	-11.2	13.8	-0.5	2.5	27.2
COc1ccc(OCC(=O)Nc2ccccc2C(=O)N2CCOCC2)cc1	13.6	3.7	5.9	19.7	10.1	-0.4
Cc1cccnc1C(c1ccc(F)cc1)N(C)C(=O)C1CCN(CCOc2ccc(Cl)cc2Cl)CC1 (configuration not stated)	98.0*	-30.9	-2.2	-14.9	-1.7	33.0
COCCN(C(=S)Nc1cccc(OC)c1)C(C)c1cccs1 (configuration not stated)	9.6	6.4	5.0	-15.0	13.7	-4.7

Source: PubChem BioAssay (Sanford-Burnham Center for Chemical Genomics)
